The structures appear in SMILES notation. Active and inactive are the calls of the source. Cut-off read from the data, not from the text of the source: active = inhibition above about 65%; inactive = the rest.

This assay has as its system Antitargets. As to the kind of experiment: Fam108b inhibition by ABPP, late-stage follow-up, biochemical, gel-based ABPP, recombinant soluble Fam108b, HTS hits, complex proteome (AID 588651).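 Note: Fam108b spiked into mouse brain membrane proteome; tested at 20 µM.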 Conditions: FP-rhodamine labeling in proteome.

Take `Oc1cccc2cc3cccc(O)c3c(O)c12`: the result was active.

For `Cc1ccc(-c2csc3nc(C(C)C)oc(=O)c23)c(C)c1`, the outcome was inactive.

On to `O=C(Nc1ccc(-c2csc(Nc3ccc(Cl)cc3)n2)cc1)c1cccc(C(F)(F)F)c1`, for which the result was active.

`O=C1C(SCCO)=C(SCCO)C(=O)c2ccccc21`: the result was inactive.

For `O=C(Nc1cccc(C(F)(F)F)c1)Nc1ccc(N2CCCC2)c(S(=O)(=O)Nc2ccccc2Cl)c1`, the outcome was active.

In the case of `O=C(Nc1ccc(N2CCCC2)c(S(=O)(=O)Nc2cccc(C(F)(F)F)c2)c1)c1cccs1`, the result was inactive.

Consider `CN(C)S(=O)(=O)c1cccc(NC(=O)COC(=O)c2cc(-c3cccc(Br)c3)nc3ccccc23)c1`, for which the outcome was inactive.

Regarding `Fc1ccc2nc(Nc3nc4cc5c(cc4s3)OCO5)sc2c1`, the outcome was inactive.

Take `COc1cc2cc(C(=O)NN=Cc3ccccc3Cl)[nH]c2cc1OC`: the result was inactive.

Take `Cc1[nH]c2c(C)cccc2c1CCNC(=O)c1ccc2c(c1[N+](=O)[O-])C(=O)c1ccccc1C2=O`: the outcome was inactive.

`O=C1C(Cl)=C(N2CCC(C(=O)O)CC2)C(=O)c2ccccc21`: the result was inactive.

Consider `COc1ccc(-c2csc3nc(-c4ccccc4F)oc(=O)c23)cc1`, for which the result was inactive.

For the compound `CC1=CC(=O)c2c(O)ccc(O)c2C1=O`, the outcome was inactive.

As for `Cc1ccc(S(=O)(=O)/N=C2\C=C(Nc3cccc(C(=O)O)c3)C(=O)c3ccccc32)cc1`, the outcome was inactive.

Turning to `O=[N+]([O-])c1ccc(NN=Cc2ccccc2O)cc1`, the result was inactive.

As to `CCNc1ccc2noc3c2c1C(=O)c1ccccc1-3`, the outcome was inactive.

Turning to `O=C(Nc1cccc(-c2csc(Nc3ccc(Cl)cc3)n2)c1)c1cc([N+](=O)[O-])cc(C(F)(F)F)c1`, the result was inactive.

In the case of `O=c1cc(-c2ccc(O)c(-c3c(O)cc(O)c4c(=O)cc(-c5ccc(O)cc5)oc34)c2)oc2cc(O)cc(O)c12`, the result was active.

In the case of `COc1cccc(C=NNc2nc(Nc3ccc([N+](=O)[O-])cc3)nc(N3CCCC3)n2)c1O`, the result was inactive.

As to `Cn1c(O)c(C=NNC(=O)c2cc3ccccc3cc2O)c2ccccc21`, the result was inactive.

On to `COc1cccc(C=NNC(=O)c2[nH]c(C)c(C(=O)NN=Cc3cccc(OC)c3O)c2C)c1O`, for which the result was active.

Regarding `O=C(O)C1Nc2ccc(Br)cc2C2C=CCC12` (stereo not drawn), the outcome was inactive.

In the case of `CCOc1cc(/C=C2\C(=O)N(c3nc(-c4ccc(Br)cc4)cs3)N=C2c2ccccc2)ccc1O`, the result was active.

Turning to `N=c1oc2cc(O)ccc2cc1C(=O)Nc1ccc(Br)cc1`, the result was inactive.

On to `Cc1cc(Nc2ccc(Cl)cc2)nc(NCc2ccccc2)n1`, for which the outcome was inactive.

Take `COc1cc2c(cc1NC(=O)Nc1ccccc1)oc1ccccc12`: the outcome was inactive.

As for `CCN(c1ccccc1)S(=O)(=O)c1ccc(NC(=O)c2nc(S(C)(=O)=O)ncc2Cl)cc1`, the result was inactive.

`Cc1[nH]c2ccccc2c1C=NNC(=O)c1cccc(S(=O)(=O)Nc2cccc(C(F)(F)F)c2)c1`: the outcome was inactive.

As to `O=C(NN=Cc1ccc(O)cc1)c1cccc(NN=Cc2ccc(O)cc2)c1`, the result was active.

For the compound `COc1ccc(/C=C/C(=O)OCC(=O)Nc2cccc(Oc3ccccc3)c2)c(OC)c1`, the outcome was inactive.

Regarding `CCN(CC)c1ccc(C2Nc3cccc4cccc(c34)N2)c(O)c1`, the outcome was inactive.

As for `CSC[C@@H]1NC(=S)N(c2ccc(C)cc2)C1=O`, the result was inactive.

Consider `O=C(NC1CCCCC1)c1sc(=S)n2c1[nH]c(=O)c1ccccc12`, for which the outcome was inactive.

Consider `Cc1cccc(N=Cc2nc(-c3ccccc3Br)oc2O)n1`, for which the outcome was inactive.

For the compound `COc1cc2c(cc1NC(=S)Nc1cccc(C(F)(F)F)c1)oc1ccccc12`, the outcome was inactive.

As for `Cn1c2ccccc2c2cc(C=NNC(=O)c3cc(O)ccc3O)ccc21`, the result was inactive.

Turning to `Oc1ccc(C=NNc2ccnc3cc(Cl)ccc23)c(O)c1O`, the outcome was active.

Consider `CC(C)(C)c1nc2scc(-c3cccs3)c2c(=O)o1`, for which the outcome was inactive.

With `Cc1c(O)ccc(C=NNc2nc(-c3cccnc3)nc3ccccc23)c1O`, the result was active.

As for `Cc1ccc2nc(CSc3nc(C)ccc3C#N)[nH]c2c1`, the outcome was inactive.

For `O=C(O)CCCNc1cc(N2CCN(C(=O)c3ccco3)CC2)c2noc3c2c1C(=O)c1ccccc1-3`, the result was inactive.

Regarding `O=C(Nc1ccc2[nH]c(=S)sc2c1)Nc1ccccc1F`, the outcome was inactive.

On to `O=C(CCCSc1ccccc1)Nc1nc(-c2ccco2)c(-c2ccco2)s1`, for which the result was inactive.

Take `CCc1cc(C(Cc2ccc3ccccc3n2)=NO)c(O)cc1O`: the result was active.

With `Cc1nc2scc(-c3ccccc3)c2c(=O)o1`, the outcome was inactive.

On to `O=C1c2ccccc2-c2onc3ccc(NCCCn4ccnc4)c1c23`, for which the result was inactive.

Consider `Nc1c(S(=O)(=O)c2cccc(Cl)c2)c2nc3ccccc3nc2n1N=Cc1ccc(O)c(O)c1`, for which the result was inactive.

As to `O=c1ccc2cc3c([nH]c4ccc(Br)cc43)oc-2c1O`, the result was inactive.

For the compound `Cc1cc(NN=Cc2c(O)ccc3ccccc23)nc(-c2ccccc2O)n1`, the result was inactive.

`CC1CCN(S(=O)(=O)c2ccc(C(=O)Nc3ccccc3-c3nc4ccccc4[nH]3)cc2)CC1`: the result was inactive.

With `COc1cc(-c2nc(-c3ccc4c(c3)-c3ccccc3S4(=O)=O)c(-c3ccccc3)[nH]2)cc(OC)c1O`, the result was inactive.

Consider `CCOC(=O)c1sc(NC(=O)Nc2ccc(Cl)cc2)cc1C`, for which the result was inactive.

`CCCCCCCCCCCCCCCC[n+]1ccc(C=NO)cc1`: the result was inactive.

Take `O=[N+]([O-])c1ccc(NN=Cc2c[nH]c3ccccc23)c(S(=O)(=O)Nc2ccc(Cl)cc2)c1`: the result was inactive.

For the compound `Cc1ccc(C)c(-n2c3nc(=O)[nH]c(=O)c-3cc3cc([N+](=O)[O-])ccc32)c1`, the result was inactive.

`O=S(=O)(c1cc(O)ccc1O)c1cccc2c(S(=O)(=O)c3cc(O)ccc3O)cccc12`: the result was inactive.

As for `COc1ccc(NC(=S)Nc2ccc3nsnc3c2)cc1`, the outcome was inactive.

On to `Oc1ccc(C=NNc2ccnc3cc(Cl)ccc23)cc1O`, for which the result was inactive.

In the case of `COc1ccc(/C=C2\SC(=S)N(CC(=O)OCC(=O)Nc3cc(Cl)cc(Cl)c3)C2=O)cc1`, the outcome was inactive.

In the case of `Cc1cc(C)nc(SCc2ccc(C(=O)NN=Cc3cccc(O)c3O)cc2)n1`, the result was active.

As to `O=C(Nc1ccc(F)cc1)Nc1ccc(N2CCCC2)c(S(=O)(=O)Nc2ccccc2Cl)c1`, the outcome was active.

For `Nc1cc2nsnc2cc1Br`, the result was inactive.

Turning to `Oc1oc(-c2ccccc2Br)nc1C=Nc1ccccn1`, the outcome was active.

With `O=c1oc(-c2ccccc2Cl)nc2ccsc12`, the result was inactive.

Take `Cc1ccc(-n2c(O)c(/C=N/Nc3ccc(S(=O)(=O)N4CCOCC4)cc3[N+](=O)[O-])c3ccccc3c2=O)c(C)c1`: the result was inactive.

Turning to `COc1ccc2oc(=O)c(-c3csc(Nc4cccc(O)c4)n3)cc2c1`, the result was inactive.

`Cc1ccc(S(=O)(=O)Nc2ccccc2C(=O)Nc2nc(-c3ccc(F)cc3)cs2)cc1`: the result was inactive.

For the compound `Oc1ccccc1C1Nc2cccc3cccc(c23)N1`, the result was inactive.
